Laboratory results from PubChem BioAssay (NCI).
About 79,000 compounds went through this panel and 15% of them were active in at least one assay; those are over-represented in the sample as a whole. Calls of active or inactive are those of the source. Cut-off read from the data, not from the text of the source: active = growth inhibition above about 70%; inactive = the rest.

Assay: NCI Yeast Anticancer Drug Screen. Data for the mgt1 strain (AID 153)
Details: S. cerevisiae mgt1 mutant growth inhibition, stronger effect = higher value
Procedure: Growth inhibition of yeast strains with defined genetic alterations is measured as a screen for potential anti-cancer activity. Selected strains with alterations in DNA damage repair or cell cycle control were exposed to compounds and growth inhibition was measured relative to vehicle treated controls. The strain used in this assay is mgt1

Measured: growth inhibition

O=C(O)CN(CCNC(=O)OCC1c2ccccc2-c2ccccc21)CCNC(=O)OCC1c2ccccc2-c2ccccc21
active: at 33.0 µM 98% | at 100.0 µM 95%
inactive: at 1.2 µM -4% | at 3.7 µM -1% | at 11.0 µM 9%

CC(O)CN1C(=O)c2cccc3cc([N+](=O)[O-])cc(c23)C1=O (stereo not given)
inactive: at 1.2 µM -23% | at 3.7 µM 4% | at 11.0 µM 6% | at 33.0 µM 15% | at 100.0 µM 23%

Nc1ccc2ncc(Nc3ccc(Cl)c(Cl)c3)nc2c1
inactive: at 1.2 µM -32% | at 3.7 µM -27% | at 11.0 µM 69%
active: at 33.0 µM 96% | at 100.0 µM 97%

CC(=O)CC[N+](C)(C)C
inactive: at 1.2 µM -29% | at 3.7 µM -21% | at 11.0 µM -17% | at 33.0 µM -21% | at 100.0 µM -2%

Cc1nc2ccc(Br)cc2c(=O)n1-c1ccc(NC2OCC(O)C(O)C2O)cc1 (stereo not given)
inactive: at 1.2 µM 6% | at 3.7 µM 9% | at 11.0 µM 24% | at 33.0 µM 41%
active: at 100.0 µM 81%

O=C(Cc1ccccc1)c1ccc(O)cc1
inactive: at 1.2 µM -45% | at 3.7 µM -56% | at 11.0 µM -38% | at 33.0 µM 51%
active: at 100.0 µM 82%

COc1ccc(/C=C2\S/C(=N/Nc3nc(-c4ccccc4)cs3)NC2=O)cc1OC
active: at 1.2 µM 92% | at 3.7 µM 97% | at 11.0 µM 98% | at 33.0 µM 97% | at 100.0 µM 93%

O=C(O)NCC1CCCCC1 (tested in a mixture with another compound)
inactive: at 1.2 µM -2% | at 3.7 µM -4% | at 11.0 µM -4% | at 33.0 µM -4% | at 100.0 µM 16%
